Results: the supplement of paper PMC10849652
Of roughly 7,900 targets only a part is listed; those with a hit were picked by preference. About 0.6% of all pairs of compound and target were hits.

Experiments:
Test in all cases: log2 fold change, soluble protein after heating vs DMSO (PISA); higher = thermal stabilisation; K562 cells, 10 uM, 30 min; active = over 0.2 and 3.5 SD of the protein, either way, in both replicates (recomputed)
[1] = compound: CS(=O)(=O)c1ccc(-c2cnc(N)c(C(=O)Nc3ccccc3)n2)cc1
In short: (§1)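 K562 cells at 2×10^6 cells/mL were treated with 10 μM compound for 30 min. Aliquots were heated for 3 min across 48°C-58°C, pooled, and extracted in PBS with 0.5% NP-40 at 4°C; soluble protein was the supernatant after 21,000xg for 90 min. Soluble protein was quantified by TMTpro 16plex LC-MS/MS with channel sums equalised, and reported as log2 fold change in thermal stability against DMSO controls, with values from duplicates.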

crizotinib = compound: C[C@@H](Oc1cc(-c2cnn(C3CCNCC3)c2)cnc1N)c1c(Cl)ccc(F)c1Cl [crizotinib]
In short: as §1

[2] = compound: C[C@@H]1COCCN1C2=NC(=NC(=C2)C3(CC3)S(=O)(=O)C)C4=C5C=CNC5=CC=C4
In short: as §1

[3] = compound: C[C@H](C1=CC=C(C=C1)C(=O)NC2=C3C=CNC3=NC=C2)N
In short: as §1

duvelisib = compound: C[C@H](Nc1ncnc2nc[nH]c12)c1cc2cccc(Cl)c2c(=O)n1-c1ccccc1 [duvelisib]
In short: as §1

gandotinib = compound: Cc1cc(Nc2cc(CN3CCOCC3)c3nc(C)c(Cc4ccc(Cl)cc4F)n3n2)n[nH]1 [gandotinib]
In short: as §1

tozasertib = compound: Cc1cc(Nc2cc(N3CCN(C)CC3)nc(Sc3ccc(NC(=O)C4CC4)cc3)n2)n[nH]1 [tozasertib]
In short: as §1

[4] = compound: Cc1cc(SCc2sc(-c3ccc(C(F)(F)F)cc3)nc2C)ccc1OCC(=O)O
In short: as §1

doramapimod = compound: Cc1ccc(-n2nc(C(C)(C)C)cc2NC(=O)Nc2ccc(OCCN3CCOCC3)c3ccccc23)cc1 [doramapimod]
In short: as §1

ispinesib = compound: Cc1ccc(C(=O)N(CCCN)[C@@H](c2nc3cc(Cl)ccc3c(=O)n2Cc2ccccc2)C(C)C)cc1 [ispinesib]
In short: as §1

Sequence of UniProt Q96DA6 (Q96DA6 whole entry, looked up): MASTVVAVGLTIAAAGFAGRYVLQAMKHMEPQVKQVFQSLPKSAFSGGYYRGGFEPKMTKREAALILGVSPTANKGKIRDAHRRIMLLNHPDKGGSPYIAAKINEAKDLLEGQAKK
Sequence of UniProt P98173 (P98173 whole entry, looked up): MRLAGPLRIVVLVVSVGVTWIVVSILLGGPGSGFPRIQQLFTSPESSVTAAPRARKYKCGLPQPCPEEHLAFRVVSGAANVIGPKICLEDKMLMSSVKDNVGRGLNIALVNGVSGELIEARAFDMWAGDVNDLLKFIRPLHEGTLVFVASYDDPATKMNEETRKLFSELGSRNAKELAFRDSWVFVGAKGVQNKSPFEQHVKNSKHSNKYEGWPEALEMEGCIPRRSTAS
Sequence of UniProt P68104 (P68104 whole entry, looked up): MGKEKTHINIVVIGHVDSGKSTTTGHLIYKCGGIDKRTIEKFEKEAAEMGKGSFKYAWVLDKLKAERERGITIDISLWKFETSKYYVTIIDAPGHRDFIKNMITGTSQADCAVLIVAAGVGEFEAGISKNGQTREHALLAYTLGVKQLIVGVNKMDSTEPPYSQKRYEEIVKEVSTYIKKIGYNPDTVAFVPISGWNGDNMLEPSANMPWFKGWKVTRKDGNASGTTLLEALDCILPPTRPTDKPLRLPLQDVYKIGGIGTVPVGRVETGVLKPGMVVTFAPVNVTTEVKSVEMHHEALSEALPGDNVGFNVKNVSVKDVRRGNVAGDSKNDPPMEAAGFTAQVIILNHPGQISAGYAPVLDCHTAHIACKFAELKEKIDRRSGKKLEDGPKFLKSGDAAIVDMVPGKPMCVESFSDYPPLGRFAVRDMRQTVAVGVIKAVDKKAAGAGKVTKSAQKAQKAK
Sequence of UniProt P49366 (P49366 whole entry, looked up): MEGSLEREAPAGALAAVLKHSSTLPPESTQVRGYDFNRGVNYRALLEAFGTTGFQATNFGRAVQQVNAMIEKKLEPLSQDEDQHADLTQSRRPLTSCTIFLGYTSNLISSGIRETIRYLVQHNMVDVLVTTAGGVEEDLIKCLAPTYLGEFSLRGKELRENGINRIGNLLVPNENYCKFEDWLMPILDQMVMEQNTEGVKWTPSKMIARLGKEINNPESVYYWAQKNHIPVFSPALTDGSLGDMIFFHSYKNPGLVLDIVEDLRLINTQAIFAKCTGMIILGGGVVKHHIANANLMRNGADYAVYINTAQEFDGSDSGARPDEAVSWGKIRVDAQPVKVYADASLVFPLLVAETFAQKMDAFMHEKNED
Sequence of UniProt P29692 (P29692 whole entry, looked up): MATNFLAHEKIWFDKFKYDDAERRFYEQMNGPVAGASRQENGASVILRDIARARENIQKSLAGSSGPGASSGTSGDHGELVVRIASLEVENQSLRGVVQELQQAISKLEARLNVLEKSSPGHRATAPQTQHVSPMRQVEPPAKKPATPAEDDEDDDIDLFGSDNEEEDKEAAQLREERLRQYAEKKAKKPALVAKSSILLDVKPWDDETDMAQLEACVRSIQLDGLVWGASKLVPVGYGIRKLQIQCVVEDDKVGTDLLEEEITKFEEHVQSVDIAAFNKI
Sequence of UniProt P26641 (P26641 whole entry, looked up): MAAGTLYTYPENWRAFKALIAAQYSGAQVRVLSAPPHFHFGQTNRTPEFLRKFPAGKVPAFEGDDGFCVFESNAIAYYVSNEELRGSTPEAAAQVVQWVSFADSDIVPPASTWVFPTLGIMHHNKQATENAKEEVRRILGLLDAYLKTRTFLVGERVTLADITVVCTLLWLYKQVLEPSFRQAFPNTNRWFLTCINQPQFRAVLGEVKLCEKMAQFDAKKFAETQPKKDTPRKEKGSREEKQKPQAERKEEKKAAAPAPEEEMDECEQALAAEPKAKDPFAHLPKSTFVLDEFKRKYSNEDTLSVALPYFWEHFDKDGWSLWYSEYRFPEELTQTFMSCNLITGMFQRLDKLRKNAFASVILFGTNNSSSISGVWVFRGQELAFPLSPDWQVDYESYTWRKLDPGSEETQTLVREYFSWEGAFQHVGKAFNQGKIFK
Sequence of UniProt Q96GE9 (Q96GE9 whole entry, looked up): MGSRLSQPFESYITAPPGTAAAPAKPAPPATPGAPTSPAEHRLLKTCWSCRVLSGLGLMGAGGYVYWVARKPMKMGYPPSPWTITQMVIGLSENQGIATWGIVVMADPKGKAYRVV
Sequence of UniProt Q9BW60 (Q9BW60 whole entry, looked up): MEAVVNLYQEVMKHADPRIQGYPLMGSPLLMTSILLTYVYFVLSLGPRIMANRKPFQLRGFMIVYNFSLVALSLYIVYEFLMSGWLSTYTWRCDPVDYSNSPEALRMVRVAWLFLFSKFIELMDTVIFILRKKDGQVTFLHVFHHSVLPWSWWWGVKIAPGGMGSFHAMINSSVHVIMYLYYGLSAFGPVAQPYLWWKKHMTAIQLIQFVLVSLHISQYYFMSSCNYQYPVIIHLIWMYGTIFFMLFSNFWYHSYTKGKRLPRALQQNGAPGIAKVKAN
Sequence of UniProt O75477 (O75477 whole entry, looked up): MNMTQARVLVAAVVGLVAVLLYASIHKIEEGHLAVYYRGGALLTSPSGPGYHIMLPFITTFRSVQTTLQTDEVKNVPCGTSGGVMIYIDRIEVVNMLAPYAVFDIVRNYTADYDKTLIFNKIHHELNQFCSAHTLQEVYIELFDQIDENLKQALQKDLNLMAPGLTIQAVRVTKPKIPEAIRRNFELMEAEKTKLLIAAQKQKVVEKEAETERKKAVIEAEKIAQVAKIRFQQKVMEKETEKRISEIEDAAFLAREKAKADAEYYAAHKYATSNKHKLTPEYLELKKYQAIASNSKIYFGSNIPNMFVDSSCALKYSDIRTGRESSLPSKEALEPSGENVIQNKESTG
Sequence of UniProt Q15075 (Q15075 whole entry, looked up): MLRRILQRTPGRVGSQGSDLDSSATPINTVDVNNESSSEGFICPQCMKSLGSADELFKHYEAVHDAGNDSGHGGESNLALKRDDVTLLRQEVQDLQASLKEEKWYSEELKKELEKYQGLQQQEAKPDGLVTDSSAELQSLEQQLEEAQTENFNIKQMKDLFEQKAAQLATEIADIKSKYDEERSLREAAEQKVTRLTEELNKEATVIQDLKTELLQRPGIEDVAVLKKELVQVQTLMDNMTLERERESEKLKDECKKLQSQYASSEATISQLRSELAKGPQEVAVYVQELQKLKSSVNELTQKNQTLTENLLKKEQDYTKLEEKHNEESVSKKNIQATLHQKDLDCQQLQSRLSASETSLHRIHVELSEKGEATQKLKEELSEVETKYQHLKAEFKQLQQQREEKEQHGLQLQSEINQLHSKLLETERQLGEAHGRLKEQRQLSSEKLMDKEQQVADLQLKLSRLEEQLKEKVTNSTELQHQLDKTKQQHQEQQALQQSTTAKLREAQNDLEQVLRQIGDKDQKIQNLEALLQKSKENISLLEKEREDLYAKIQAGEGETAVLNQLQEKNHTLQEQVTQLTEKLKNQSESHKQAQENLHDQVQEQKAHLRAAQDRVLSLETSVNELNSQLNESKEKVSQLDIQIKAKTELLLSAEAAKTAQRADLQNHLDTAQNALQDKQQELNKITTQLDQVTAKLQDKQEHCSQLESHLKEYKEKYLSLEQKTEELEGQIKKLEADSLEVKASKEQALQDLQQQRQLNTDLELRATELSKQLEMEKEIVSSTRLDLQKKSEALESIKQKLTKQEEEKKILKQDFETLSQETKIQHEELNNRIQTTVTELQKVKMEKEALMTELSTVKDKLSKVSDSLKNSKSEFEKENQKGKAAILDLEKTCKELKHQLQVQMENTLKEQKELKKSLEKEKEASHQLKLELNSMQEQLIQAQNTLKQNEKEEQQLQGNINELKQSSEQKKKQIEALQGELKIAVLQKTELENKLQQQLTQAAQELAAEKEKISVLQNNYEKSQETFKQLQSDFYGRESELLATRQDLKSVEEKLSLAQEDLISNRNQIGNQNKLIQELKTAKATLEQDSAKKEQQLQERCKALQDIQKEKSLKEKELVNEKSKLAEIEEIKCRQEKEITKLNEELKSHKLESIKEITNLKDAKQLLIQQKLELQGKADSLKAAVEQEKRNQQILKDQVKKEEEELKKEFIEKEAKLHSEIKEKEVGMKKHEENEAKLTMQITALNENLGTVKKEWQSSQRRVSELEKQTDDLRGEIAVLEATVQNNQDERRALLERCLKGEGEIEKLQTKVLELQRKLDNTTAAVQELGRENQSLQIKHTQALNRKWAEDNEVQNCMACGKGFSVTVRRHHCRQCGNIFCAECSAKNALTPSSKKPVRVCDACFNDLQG
Sequence of UniProt O75911 (O75911 whole entry, looked up): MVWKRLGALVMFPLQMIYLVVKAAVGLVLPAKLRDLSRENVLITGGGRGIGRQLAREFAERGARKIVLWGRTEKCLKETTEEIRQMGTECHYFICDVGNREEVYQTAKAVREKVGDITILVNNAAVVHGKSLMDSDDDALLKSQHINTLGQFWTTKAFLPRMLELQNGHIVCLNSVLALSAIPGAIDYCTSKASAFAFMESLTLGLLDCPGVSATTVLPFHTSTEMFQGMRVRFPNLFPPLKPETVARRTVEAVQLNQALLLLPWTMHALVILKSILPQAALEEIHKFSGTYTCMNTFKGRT
Sequence of UniProt Q9BU89 (Q9BU89 whole entry, looked up): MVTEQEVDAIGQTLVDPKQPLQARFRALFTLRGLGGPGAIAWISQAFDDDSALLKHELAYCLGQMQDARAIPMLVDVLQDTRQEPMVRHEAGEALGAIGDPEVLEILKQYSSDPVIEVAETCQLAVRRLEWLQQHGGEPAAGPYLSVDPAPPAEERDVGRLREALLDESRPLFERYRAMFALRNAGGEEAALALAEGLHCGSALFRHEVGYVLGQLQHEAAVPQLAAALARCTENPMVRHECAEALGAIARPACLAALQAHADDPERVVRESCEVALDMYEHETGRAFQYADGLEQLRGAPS
Sequence of UniProt P00374 (P00374 whole entry, looked up): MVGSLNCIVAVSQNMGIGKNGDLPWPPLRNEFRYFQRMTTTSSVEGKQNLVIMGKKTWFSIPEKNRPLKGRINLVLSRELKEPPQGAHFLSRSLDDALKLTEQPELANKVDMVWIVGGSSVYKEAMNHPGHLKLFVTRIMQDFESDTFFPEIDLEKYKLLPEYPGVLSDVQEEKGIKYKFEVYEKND

Target | log2 fold change [1] | log2 fold change (crizotinib) | log2 fold change [2] | log2 fold change [3] | log2 fold change (duvelisib) | log2 fold change (gandotinib) | log2 fold change (tozasertib) | log2 fold change [4] | log2 fold change (doramapimod) | log2 fold change (ispinesib)
DOCK8 (UniProt Q8NF50) | 0.216 (inactive) | -0.011 (inactive) | -0.075 (inactive) | 0.67 (active) | 0.038 (inactive) | 0.146 (inactive) | -0.119 (inactive) | -0.036 (inactive) | -0.004 (inactive) | -0.402 (inactive)
FAM177A1 isoform 2 (UniProt Q8N128) | 0.018 (inactive) | -0.109 (inactive) | 0.059 (inactive) | -0.063 (inactive) | 0.012 (inactive) | -0.102 (inactive) | -0.072 (inactive) | -0.027 (inactive) | -0.012 (inactive) | -0.082 (inactive)
DHPS (UniProt P49366) | 0.015 (inactive) | -0.008 (inactive) | 0.043 (inactive) | -0.047 (inactive) | 0.059 (inactive) | 0.032 (inactive) | -0.046 (inactive) | -0.054 (inactive) | 0.051 (inactive) | 0.067 (inactive)
EEF1G isoform 2 (UniProt P26641) | 0.011 (inactive) | 0.015 (inactive) | -0.028 (inactive) | 0.006 (inactive) | -0.011 (inactive) | -0.061 (inactive) | 0.046 (inactive) | 0.061 (inactive) | -0.013 (inactive) | 0.061 (inactive)
DAG1 (UniProt Q14118) | 0.037 (inactive) | 0.119 (inactive) | 0.132 (inactive) | 0.032 (inactive) | 0.116 (inactive) | -0.006 (inactive) | -0.084 (inactive) | -0.032 (inactive) | -0.001 (inactive) | -0.001 (inactive)
DOHH (UniProt Q9BU89) | 0.049 (inactive) | 0.06 (inactive) | 0.287 (inactive) | -0.154 (inactive) | 0.055 (inactive) | 0.029 (inactive) | 0.127 (inactive) | 0.022 (inactive) | 0.005 (inactive) | -0.015 (inactive)
FAM3A (UniProt P98173) | 0.01 (inactive) | -0.071 (inactive) | 0.07 (inactive) | 0.01 (inactive) | 0.006 (inactive) | 0.014 (inactive) | -0.025 (inactive) | -0.075 (inactive) | 0.009 (inactive) | -0.065 (inactive)
DCTPP1 (UniProt Q9H773) | -0.025 (inactive) | 0.142 (inactive) | 0.179 (inactive) | -0.177 (inactive) | 0.072 (inactive) | -0.004 (inactive) | 0.024 (inactive) | -0.064 (inactive) | -0.002 (inactive) | 0.203 (inactive)
FAM114A2 (UniProt Q9NRY5) | -0.005 (inactive) | -0.197 (inactive) | 0.026 (inactive) | -0.026 (inactive) | 0.014 (inactive) | -0.06 (inactive) | 0.002 (inactive) | 0.011 (inactive) | -0.052 (inactive) | -0.096 (inactive)
EXOC6 (UniProt Q8TAG9) | 0.001 (inactive) | -0.206 (inactive) | -0.038 (inactive) | 0.033 (inactive) | -0.095 (inactive) | -0.098 (inactive) | 0.037 (inactive) | 0.1 (inactive) | 0.02 (inactive) | -0.363 (active)
EEA1 (UniProt Q15075) | -0.007 (inactive) | -0.007 (inactive) | -0.014 (inactive) | -0.046 (inactive) | 0.006 (inactive) | 0.02 (inactive) | -0.012 (inactive) | -0.04 (inactive) | 0.002 (inactive) | -0.22 (active)
ELOVL1 (UniProt Q9BW60) | 0.082 (inactive) | -0.182 (inactive) | -0.065 (inactive) | -0.14 (inactive) | 0.124 (inactive) | -0.206 (inactive) | -0.003 (inactive) | 0.078 (inactive) | -0.082 (inactive) | -0.297 (inactive)
EIF4E isoform 2 (UniProt P06730) | 0.198 (inactive) | 0.165 (inactive) | 0.4 (active) | -0.099 (inactive) | 0.143 (inactive) | -0.006 (inactive) | 0.003 (inactive) | -0.02 (inactive) | -0.045 (inactive) | 0.159 (inactive)
CYFIP1 (UniProt Q7L576) | 0.038 (inactive) | -0.029 (inactive) | 0.063 (inactive) | -0.042 (inactive) | 0.031 (inactive) | -0.079 (inactive) | 0 (inactive) | 0.038 (inactive) | -0.026 (inactive) | 0.031 (inactive)
EHBP1L1 (UniProt Q8N3D4) | 0.034 (inactive) | -0.01 (inactive) | -0.005 (inactive) | 0.012 (inactive) | 0.139 (inactive) | -0.206 (inactive) | 0.067 (inactive) | 0.115 (inactive) | -0.018 (inactive) | -0.047 (inactive)
EIF3J (UniProt O75822) | -0.024 (inactive) | -0.012 (inactive) | 0.009 (inactive) | -0.035 (inactive) | 0.048 (inactive) | -0.157 (inactive) | 0.038 (inactive) | 0.005 (inactive) | -0.022 (inactive) | 0.099 (inactive)
DMAC1 (UniProt Q96GE9) | 0.023 (inactive) | 0.034 (inactive) | 0.037 (inactive) | 0.005 (inactive) | 0.166 (inactive) | -0.087 (inactive) | -0.153 (inactive) | -0.22 (inactive) | 0.066 (inactive) | -0.108 (inactive)
DCAF6 isoform 3 (UniProt Q58WW2) | -0.008 (inactive) | 0.132 (inactive) | 0.026 (inactive) | -0.054 (inactive) | 0.025 (inactive) | -0.024 (inactive) | -0.034 (inactive) | -0.058 (inactive) | 0.056 (inactive) | 0.027 (inactive)
DNAJC19 (UniProt Q96DA6) | 0.008 (inactive) | -0.073 (inactive) | 0.055 (inactive) | -0.089 (inactive) | 0.004 (inactive) | 0.011 (inactive) | 0.007 (inactive) | -0.017 (inactive) | -0.011 (inactive) | -0.069 (inactive)
DHFR (UniProt P00374) | -0.009 (inactive) | 0.956 (active) | -0.015 (inactive) | 0.239 (inactive) | 0.604 (active) | -0.194 (inactive) | -0.151 (inactive) | 0.048 (inactive) | 0.179 (inactive) | -0.207 (inactive)
FAM118B (UniProt Q9BPY3) | 0.099 (inactive) | -0.169 (inactive) | -0.007 (inactive) | 0.107 (inactive) |  | -0.101 (inactive) | 0.019 (inactive) |  | -0.003 (inactive) | 0.046 (inactive)
DHX36 (UniProt Q9H2U1) | -0.071 (inactive) | -0.101 (inactive) | -0.062 (inactive) | 0.2 (inactive) | -0.029 (inactive) | 0.069 (inactive) | -0.047 (inactive) | 0.045 (inactive) | 0.051 (inactive) | -0.081 (inactive)
DDX11 (UniProt Q96FC9) | 0.02 (inactive) | -0.01 (inactive) | -0.144 (inactive) |  | 0.05 (inactive) |  | -0.068 (inactive) | 0.015 (inactive) | 0.224 (inactive) | 0.012 (inactive)
EEF1D isoform 2 (UniProt P29692) | 0.043 (inactive) | 0.004 (inactive) | -0.028 (inactive) | 0.066 (inactive) | -0.011 (inactive) | -0.057 (inactive) | 0.038 (inactive) | 0.04 (inactive) | 0.026 (inactive) | -0.055 (inactive)
DHRS3 (UniProt O75911) | 0.083 (inactive) | 0.093 (inactive) | 0.115 (inactive) | 0.069 (inactive) | 0.027 (inactive) | -0.027 (inactive) | -0.089 (inactive) | -0.049 (inactive) | -0.037 (inactive) | 0.015 (inactive)
EEF1A1 (UniProt P68104) | 0.081 (inactive) | 0.001 (inactive) | -0.022 (inactive) | -0.474 (inactive) | -0.048 (inactive) |  | -0.139 (inactive) | -0.004 (inactive) | -0.062 (inactive) | 0.115 (inactive)
ERLIN1 (UniProt O75477) | 0.012 (inactive) | -0.039 (inactive) | -0.038 (inactive) | 0.099 (inactive) | -0.021 (inactive) | -0.04 (inactive) | 0.025 (inactive) | 0.148 (inactive) | 0.057 (inactive) | -0.27 (active)
ELMO1 (UniProt Q92556) | 0.06 (inactive) | -0.019 (inactive) | 0 (inactive) |  | 0.163 (inactive) |  |  | -0.043 (inactive) | 0.033 (inactive) | -0.299 (inactive)
